Out of some 200,000 compounds screened, about 18,000 (9%) were called active. Rule as the data show it: active = inhibition above about 50%; inactive = the rest. The list comes from a sample in which actives are over-represented; it also holds similar structures and randomly drawn compounds.

One may read the inhibition as the drop in the measured response relative to a control, in per cent.

A short description of the assay: Leishmania major promastigote growth inhibition, primary screen (AID 1063).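 Also: promastigotes grown with compound for 44 hours at 28 °C.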 As to conditions: Leishmania major promastigotes, resazurin fluorescence viability; at 10 µM; stronger effect = higher value. (In general: The colour change of resazurin is a common sign of viable cells or microbes.)
Consider `CC(C)(C)C1CCC(C(=O)Nc2cccnc2)CC1` (stereo not given), for which the inhibition was -5.65% (inactive).
As to `O=C(NCc1ccccn1)c1cc(Br)ccc1Cl`, the inhibition is 17.5% (inactive).
With `CNC(=O)C(=O)N/N=C/c1ccccn1` the figure was -7.18% (inactive).
With `CC(=O)NC(=S)NNC(=O)c1ccc(Br)cc1` the figure was -4.54% (inactive); with `CCOCCCn1c(NN)nc2ccccc2c1=O`, -5.56% (inactive).
The value for `CCOc1cnc(C(=O)NNC(=O)c2ccccc2Br)o1` was -1.9% (inactive); that for `CCN1CCN(Cc2c(O)ccc3c(=O)c(-c4ccc(OC)c(OC)c4)c(C(F)(F)F)oc23)CC1` was 99.8% (active); that for `CCOc1ccc(C(=O)NC(=S)Nc2ccc(NC(=O)C(C)C)cc2)cc1[N+](=O)[O-]` was -7.33% (inactive).
In the case of `COc1ccc(/C=C/CN2CCCC(C(=O)c3cc(F)ccc3F)C2)cc1` (stereo not given), the inhibition is 81.1% (active).
With `CN1CCN(Cc2c(O)ccc3c2oc(=O)c2ccccc23)CC1` the figure was 3.53% (inactive); with `CCOCCCNCc1cc(Br)ccc1OCC`, 13.3% (inactive); with `CC(=O)N1N=C(c2ccccc2)OC1c1cccnc1` (stereo not given), -2.61% (inactive).
The value for `O=[N+]([O-])c1cc(Br)c(O)c(/C=N/Nc2nc3ccccc3s2)c1` was -6.02% (inactive); that for `CNC(=S)N1N=C(c2ccccc2)CC1c1ccc(Br)cc1` (stereo not given) was 99.3% (active).
In the case of `CCO[C@@H]1OC(C(=O)N2CCOCC2)=C[C@H](C)[C@H]1CCCO`, the inhibition is -9.37% (inactive).
With `Cc1ccc(C(=O)N/C(=C/c2ccco2)C(=O)NCCc2c[nH]c3ccccc23)cc1C` the figure was 32.8% (inactive); with `C[C@@H]1C[C@@H]2O[C@H]2/C=C\C=C\C(=O)Cc2c(Cl)c(O)cc(O)c2C(=O)O1`, 100% (active); with `CCCCn1nc(C(=O)Nc2ccc(S(=O)(=O)Nc3ncccn3)cc2)c2ccccc2c1=O`, -10.7% (inactive).
With `CN(C)c1nnnn1-c1ccc(Cl)cc1` the figure was 2.19% (inactive); with `CC(=O)Nc1ccc(Nc2nc3c(S(=O)(=O)c4ccc(C)c(C)c4)nnn3c3ccccc23)cc1`, 3.4% (inactive).
The value for `COC(=O)CCNc1ccc2c(c1)OCCO2` was -0.44% (inactive).
As for `COc1ccc(Br)cc1/C=N/Nc1ccc(Cl)c(C(=O)O)c1`, the inhibition was -11.3% (inactive).
For `CCc1ccc(CN(C)Cc2nc(Cc3ccccc3)no2)nc1`, the inhibition was 14% (inactive).
With `COc1ccccc1-c1nnc(NC(=O)c2ccc3ncsc3c2)o1` the figure was 80.7% (active); with `Cc1ccccc1N1C(=O)C(Oc2ccc(Cl)cc2)C1CNCC1CCCO1` (stereo not given), 14.7% (inactive); with `CCC(C)NC(=O)CN(C1CCCCC1)S(C)(=O)=O` (stereo not given), 1.28% (inactive).
The value for `Cc1nn(-c2ncc(C(F)(F)F)cc2Cl)c(=O)n1-c1ccccc1` was -12.9% (inactive); that for `CCn1c(=N)c(C(=O)NCCCOC)cc2c(=O)n3cccc(C)c3nc21` was 28.4% (inactive); that for `O=C(Nc1ccc2ccccc2c1)Nc1ccc2snnc2c1` was 100% (active).
For `S=c1ccc2ccccc2[nH]1`, the inhibition was -8.39% (inactive).
In the case of `c1ccc(-c2nnc(N3CCOCC3)c3ccccc23)cc1`, the inhibition is 14% (inactive).
The value for `Cc1ncc([N+](=O)[O-])n1CCOC(=O)c1ccc(Br)cc1` was 13.8% (inactive).
With `CC(C)Oc1ccc(Cc2n[nH]c(=S)n2Cc2ccccc2)cc1Cl` the figure was 4.91% (inactive).
In the case of `CN1CCN(/N=C/c2ccc(-c3ccc([N+](=O)[O-])cc3)o2)CC1`, the inhibition was -3.39% (inactive).
For `CCNC(=S)Nc1cccc(Cl)c1C`, the inhibition was -6.44% (inactive).
The value for `CCN(CC)S(=O)(=O)c1cc([N+](=O)[O-])ccc1N=Nc1c(O)n(C)c2ccccc12` was 65.5% (active); that for `Fc1ccc2nc(Nc3nc4c(s3)CCCC4)sc2c1` was 77.9% (active); that for `CSc1ccc(S(=O)(=O)NC2CCCCC2)cc1` was -2.31% (inactive).
With `COc1ccc(/C=C/C2=CC(C)(C)NC(=S)N2)c(OC)c1` the figure was 1.29% (inactive); with `Cc1cc2cc(CN(Cc3cccs3)Cc3nnnn3CC3CCCO3)c(=O)[nH]c2cc1C` (stereo not given), 21.2% (inactive); with `COc1ccc(OCC(=O)N2CCOCC2)cc1`, 0.46% (inactive).
With `CCCC(C(=O)NCc1ccco1)N(C(=O)CNS(=O)(=O)c1ccccc1)C1CCCC1` (stereo not given), the inhibition is 60% (active).
With `C=CCn1c(SCn2nnc3ccccc3c2=O)nnc1-c1ccc(Cl)cc1`, the inhibition is 1.86% (inactive).
The value for `O=C(NNC(=S)Nc1ccccc1)c1cccc(S(=O)(=O)N2CCOCC2)c1` was -4.58% (inactive).
With `COc1cccc(NC(=O)c2ccc(S(=O)(=O)N(C)C)cc2)c1` the figure was -7.02% (inactive); with `CN1CCN(S(=O)(=O)c2cccc(C(=O)O)c2)CC1`, -1.21% (inactive); with `CC1=CC=CC2=N/C(=N\S(=O)(=O)c3ccc(F)cc3F)c3ccccc3CN12`, 2.41% (inactive).
The value for `COc1ccc(C(CCN(Cc2ccc(OC)c(OC)c2)C(=O)CCl)c2ccccc2)cc1` (stereo not given) was 100% (active); that for `COc1ccc(S(=O)(=O)Nc2ccc(O)c(Sc3nc4ccccc4s3)c2)cc1` was 2.71% (inactive).
With `O=C(NCC1CCCO1)C1CCN(C2CCN(C(=O)C3CCCCC3)CC2)CC1` (stereo not given), the inhibition was -2.22% (inactive).
With `CN(C)c1ccc(C(CC(=O)O)C(=O)O)cc1` (stereo not given) the figure was -3.91% (inactive); with `c1ccc2c(c1)OCC(CNc1ncnc3nc[nH]c13)O2` (stereo not given), -3.1% (inactive); with `COc1ccc(-n2cc(CNC3CCOCC3)c(-c3cccc(F)c3)n2)cc1`, 31.6% (inactive).
With `Cc1ccc(S(=O)(=O)NCCSc2ccccc2)cc1[N+](=O)[O-]` the figure was -8.64% (inactive); with `CC(C)=C1SC(N2CCN(c3cccc(C)c3)CC2)=NC1=O`, 1.42% (inactive).
`CCOC(=O)Cc1csc(NC(=O)CSc2nc(C)cc(=O)[nH]2)n1`: the inhibition was -12.1% (inactive).
With `CN1CCCN(C(=O)C2CCCCC2)CC1` the figure was 0.8% (inactive); with `O=C(Nc1ccc(F)cc1)C1CCN(C(=O)c2ccc([N+](=O)[O-])cc2)CC1`, 5.08% (inactive).
With `CCCNC(=O)CN(Cc1ccccc1F)S(=O)(=O)c1ccc(C)cc1`, the inhibition is 100% (active).
With `CNC(=O)c1[nH]cnc1C(=O)N[C@@H](CC(C)C)C(=O)OC(C)(C)C` the figure was -2.24% (inactive).
With `CCOC(=O)C1CCCN(C(=O)c2cccc(S(=O)(=O)N3CCOCC3)c2)C1` (stereo not given) the figure was -6.48% (inactive); with `Cn1cnnc1SCC(=O)NNC(=O)COc1ccc(Br)cc1`, -4.37% (inactive); with `C/C=C/c1ccc(OCCOc2ccc(C=O)cc2OC)c(OC)c1`, -4.56% (inactive).
The value for `Cc1cccn2c(=O)c3cc(C#N)c(=O)n(CCCN4CCOCC4)c3nc12` was 95.7% (active).
For `O=C(CSc1nnc(-c2cccs2)n1-c1ccccc1)NCc1ccco1`, the inhibition was 7.53% (inactive).
The value for `Cc1nccn1CC(=O)N/N=C/c1ccc(O)c(O)c1` was -6.58% (inactive).
With `CCOc1cc(CNn2c(C)nnc2SCC(=O)NC(C)(C)C)ccc1OCC(=O)NC(C)(C)C` the figure was 0.56% (inactive); with `O=C(Nc1ccccc1)OCc1cn(-c2ccc(Cl)cc2)nn1`, -4.84% (inactive); with `O=C(CSc1ccc(-c2cccs2)nn1)Nc1ccccc1F`, 10.6% (inactive).
The value for `CCc1cccc2c(C=C(C#N)C#N)cn(CC(=O)N3CCCCC3)c12` was 78% (active); that for `COc1ccc(C(c2nnnn2C2CCCCC2)N2CCN(c3ccccc3F)CC2)cc1` (stereo not given) was 96.8% (active).
As for `Cc1csc(CN(C)C(=O)CC2C(=O)NCCN2CC(C)(C)C)n1` (stereo not given), the inhibition was -1.56% (inactive).
The value for `COc1ccc(OC)c(C2C3=C(N=c4s/c(=C\c5cccc(O)c5)c(=O)n42)c2ccccc2CC3)c1` (stereo not given) was 75.7% (active); that for `O=C(O)CSc1nccc2ccccc12` was -6.68% (inactive); that for `COc1ccc2c(c1)C(c1cccs1)=NNC(c1cccnc1)=N2` was 23.7% (inactive).
For the compound `Cc1nnc(SCc2cccc(Cl)c2)n(N)c1=O`, the inhibition was 9.66% (inactive).
For the compound `COc1ccc(CCNC(=O)COC(=O)C2CCCCC2)cc1`, the inhibition was -2.53% (inactive).
With `CCN(CC(=O)NCc1cccs1)S(=O)(=O)c1ccc(NC(C)=O)cc1` the figure was -3.41% (inactive); with `CCN(CC)S(=O)(=O)c1ccc(Cl)c(C(=O)NC(C)C(c2cccs2)N2CCCC2)c1` (stereo not given), 10.7% (inactive).
With `Cn1c(=O)c2c(ncn2CC(COCc2ccccc2Cl)OCc2ccccc2Cl)n(C)c1=O` (stereo not given) the figure was 96.2% (active).
The value for `Cc1ccc(NC(=O)C(=O)NCc2ccco2)c(C)c1` was -8.28% (inactive); that for `O=C(COc1ccccc1[N+](=O)[O-])NC1CC1` was -4.5% (inactive).
Turning to `CN1/C(=C\C(=O)c2oc3ccccc3c2N)C(C)(C)c2ccccc21`, the inhibition is 5.73% (inactive).
With `Cc1cc(CNC(=O)c2cccc([N+](=O)[O-])c2)c2ccccc2n1` the figure was 9.74% (inactive).
The value for `Cc1ccc(N=Cc2c(O)cc(C)oc2=O)c(C)c1` was -1.99% (inactive); that for `Cc1c(Cl)cccc1NC(=S)NCc1ccc2c(c1)OCO2` was 81.5% (active).
With `Cc1noc(C)c1CCC(=O)O` the figure was -0.11% (inactive); with `NS(=O)(=O)c1ccc(CCNC(=O)c2ccc(Cl)cc2[N+](=O)[O-])cc1`, 6.41% (inactive).
For the compound `CCOC(=O)CSc1nnc(-c2ccc([N+](=O)[O-])cc2)o1`, the inhibition is -7% (inactive).
With `OCCCC1CCCCN1Cc1nc(Cc2ccccc2Cl)no1` (stereo not given) the figure was -4.56% (inactive); with `CC(C)(C)CN1CCNC(=O)C1CC(=O)NC1Cc2ccccc2C1` (stereo not given), -0.33% (inactive); with `Cc1ccnc2nc(C(=O)OCC(=O)N(CC(C)C)CC(C)C)nn12`, 4.48% (inactive).
With `COc1ccc(NC(=O)CN(C)S(=O)(=O)c2ccccc2)cc1OC` the figure was -1.12% (inactive); with `O=C(c1ccccc1)c1ccc2nc(N3CCCCC3)c3nncn3c2c1`, -0.8% (inactive).
In the case of `CSc1nc2ccc(NC(=O)c3c(F)cccc3F)cc2s1`, the inhibition was 15.7% (inactive).
The value for `O=C(c1cc2c(s1)CCC2)N1CCN(c2ccccc2)CC1` was 93.8% (active); that for `CCc1c(C)nc2c(OC)cccc2c1Cl` was -3.45% (inactive); that for `COC(=O)c1ccccc1NS(=O)(=O)c1ccc2[nH]c(=O)[nH]c2c1` was 86.2% (active).
The value for `CCOc1ccc(-c2ccc(SCC(=O)N3CCOCC3)nn2)cc1` was -2.79% (inactive); that for `Cc1cccc(/C(N)=N/OC(=O)c2ccccc2Cl)c1` was 16.9% (inactive).
